Measured values: the supplement of paper PMC10849652
About 7,900 targets were measured; listed, in parts, are those with a hit and a random draw of the rest. About 0.6% of all pairs of compound and target were hits. Values without a mark were called inactive.

Key:
Assay in all cases: log2 fold change, soluble protein after heating vs DMSO (PISA); higher = thermal stabilisation; K562 cells, 10 uM, 30 min; active = over 0.2 and 3.5 SD of the protein, either way, in both replicates (recomputed)
[1] = compound: C#Cc1cccc(Nc2ncnc3cc(OCCOC)c(OCCOC)cc23)c1 [erlotinib]
In short: (§1)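 Soluble protein was defined as the supernatant after 21,000xg for 90 min. It came from K562 cells at 2×10^6 cells/mL given 10 μM compound for 30 min, heated in aliquots for 3 min across 48°C-58°C, pooled, and extracted in PBS with 0.5% NP-40 at 4°C, and was quantified by TMTpro 16plex LC-MS/MS with equalised channel sums. Thermal stability against control samples, from duplicates, is reported as log2 fold change.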

[2] = compound: C/C(=N\NC(=O)C1=CC(=CC=C1)S(=O)(=O)N2CCOCC2)/C3=C(C=CC(=C3)Cl)O
In short: as §1

[3] = compound: C1=CC(=C(C=C1Cl)C2=NC3=NC=CN=C3C(=N2)NC4=CC=NC=C4)F
In short: as §1

[4] = compound: C1=CC(=CC=C1C2=NC3=C(N2)C=C(C=C3)C(=O)N)OC4=CC=C(C=C4)Cl
In short: as §1

[5] = compound: C1=CC2=C(C=CC(=C2)/C=C\3/C(=O)NC(=NCC4=CC=CS4)S3)N=C1
In short: as §1

[6] = compound: C1=CC2=NC=CN=C2C=C1/C=C/3\C(=O)NC(=O)S3
In short: as §1

[7] = compound: C1=CC=C(C=C1)C2=NC(=C(N2)C3=CC=NC=C3)C4=CC(=C(C=C4)Cl)O
In short: as §1

[8] = compound: C1=CC=C2C(=C1)C3=NNC4=CC=CC(=C43)C2=O
In short: as §1

[9] = compound: C1CCN(C1)C(=O)NC2=CC=CC(=C2)NC3=NC=C(C(=N3)NCCC4=CN=CN4)Br
In short: as §1

[10] = compound: C1CN(CCC1(CC2=CC=C(C=C2)Cl)N)C3=NC=NC4=C3C=CN4
In short: as §1

[11] = compound: C1COCCN1CCN2C3=CC=CC=C3N=C2NC(=O)C4=CC(=CC=C4)[N+](=O)[O-] [IRAK-1-4 Inhibitor I]
In short: as §1

[12] = compound: C=CC(=O)N1CCC[C@@H](n2nc(-c3ccc(Oc4ccccc4)cc3)c3c(N)ncnc32)C1 [ibrutinib]
In short: as §1

[13] = compound: CC(=O)c1cnc2ccc(-c3cc(Cl)c(O)c(Cl)c3)nc2c1N[C@H]1CC[C@H](CN(C)C)CC1
In short: as §1

[14] = compound: CC(C)(C)Cn1c(N)nc2ccc(-c3[nH]c(C(C)(C)C)nc3-c3ccc(F)cc3)nc21 [ralimetinib]
In short: as §1

[15] = compound: CC(C)(O)CC(=O)NCCn1ccc2ncnc(Nc3ccc(Oc4cccc(C(F)(F)F)c4)c(Cl)c3)c21
In short: as §1

[16] = compound: CC(C)C1=C2N=C(C=C(N2N=C1)NCC3=CC=CC=C3)NCCCCCCN
In short: as §1

[17] = compound: CC(C)C[C@@H](C=O)NC(=O)[C@H](CC(C)C)NC(=O)[C@H](CC(C)C)NC(=O)OCc1ccccc1
In short: as §1

[18] = compound: CC(C)N(C[C@H]1O[C@@H](n2cnc3c(N)ncnc32)[C@H](O)[C@@H]1O)[C@H]1C[C@@H](CCc2nc3cc(C(C)(C)C)ccc3[nH]2)C1 [pinometostat]
In short: as §1

[19] = compound: CC1=C(C(CC(=O)N1)C2=CC=C(C=C2)C(F)(F)F)C(=O)NC3=C(C=C4C(=C3)C=NN4)F
In short: as §1

[20] = compound: CC1=C(C2=C(C=C1)C(=O)C3=CC=CC=C3N2CCCN)C
In short: as §1

Sequence of UniProt O75794 (O75794 whole entry, looked up): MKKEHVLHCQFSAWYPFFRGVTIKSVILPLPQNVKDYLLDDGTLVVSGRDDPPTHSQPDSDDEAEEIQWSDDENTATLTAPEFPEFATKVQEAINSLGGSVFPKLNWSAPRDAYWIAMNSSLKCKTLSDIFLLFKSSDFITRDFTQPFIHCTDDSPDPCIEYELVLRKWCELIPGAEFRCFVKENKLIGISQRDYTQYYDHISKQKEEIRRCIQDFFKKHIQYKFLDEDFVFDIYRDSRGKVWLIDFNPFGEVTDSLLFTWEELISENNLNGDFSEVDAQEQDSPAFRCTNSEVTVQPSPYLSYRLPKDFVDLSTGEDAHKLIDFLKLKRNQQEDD
Sequence of UniProt O75208 (O75208 whole entry, looked up): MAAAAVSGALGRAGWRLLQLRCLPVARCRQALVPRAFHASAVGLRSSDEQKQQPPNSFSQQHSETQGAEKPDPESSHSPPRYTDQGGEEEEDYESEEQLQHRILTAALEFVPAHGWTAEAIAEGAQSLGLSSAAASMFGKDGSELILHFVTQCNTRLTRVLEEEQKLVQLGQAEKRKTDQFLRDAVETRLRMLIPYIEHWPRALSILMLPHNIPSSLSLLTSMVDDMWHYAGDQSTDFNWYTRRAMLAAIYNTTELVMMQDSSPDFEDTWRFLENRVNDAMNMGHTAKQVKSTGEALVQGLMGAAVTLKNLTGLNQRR
Sequence of UniProt Q14839 (Q14839 whole entry, looked up): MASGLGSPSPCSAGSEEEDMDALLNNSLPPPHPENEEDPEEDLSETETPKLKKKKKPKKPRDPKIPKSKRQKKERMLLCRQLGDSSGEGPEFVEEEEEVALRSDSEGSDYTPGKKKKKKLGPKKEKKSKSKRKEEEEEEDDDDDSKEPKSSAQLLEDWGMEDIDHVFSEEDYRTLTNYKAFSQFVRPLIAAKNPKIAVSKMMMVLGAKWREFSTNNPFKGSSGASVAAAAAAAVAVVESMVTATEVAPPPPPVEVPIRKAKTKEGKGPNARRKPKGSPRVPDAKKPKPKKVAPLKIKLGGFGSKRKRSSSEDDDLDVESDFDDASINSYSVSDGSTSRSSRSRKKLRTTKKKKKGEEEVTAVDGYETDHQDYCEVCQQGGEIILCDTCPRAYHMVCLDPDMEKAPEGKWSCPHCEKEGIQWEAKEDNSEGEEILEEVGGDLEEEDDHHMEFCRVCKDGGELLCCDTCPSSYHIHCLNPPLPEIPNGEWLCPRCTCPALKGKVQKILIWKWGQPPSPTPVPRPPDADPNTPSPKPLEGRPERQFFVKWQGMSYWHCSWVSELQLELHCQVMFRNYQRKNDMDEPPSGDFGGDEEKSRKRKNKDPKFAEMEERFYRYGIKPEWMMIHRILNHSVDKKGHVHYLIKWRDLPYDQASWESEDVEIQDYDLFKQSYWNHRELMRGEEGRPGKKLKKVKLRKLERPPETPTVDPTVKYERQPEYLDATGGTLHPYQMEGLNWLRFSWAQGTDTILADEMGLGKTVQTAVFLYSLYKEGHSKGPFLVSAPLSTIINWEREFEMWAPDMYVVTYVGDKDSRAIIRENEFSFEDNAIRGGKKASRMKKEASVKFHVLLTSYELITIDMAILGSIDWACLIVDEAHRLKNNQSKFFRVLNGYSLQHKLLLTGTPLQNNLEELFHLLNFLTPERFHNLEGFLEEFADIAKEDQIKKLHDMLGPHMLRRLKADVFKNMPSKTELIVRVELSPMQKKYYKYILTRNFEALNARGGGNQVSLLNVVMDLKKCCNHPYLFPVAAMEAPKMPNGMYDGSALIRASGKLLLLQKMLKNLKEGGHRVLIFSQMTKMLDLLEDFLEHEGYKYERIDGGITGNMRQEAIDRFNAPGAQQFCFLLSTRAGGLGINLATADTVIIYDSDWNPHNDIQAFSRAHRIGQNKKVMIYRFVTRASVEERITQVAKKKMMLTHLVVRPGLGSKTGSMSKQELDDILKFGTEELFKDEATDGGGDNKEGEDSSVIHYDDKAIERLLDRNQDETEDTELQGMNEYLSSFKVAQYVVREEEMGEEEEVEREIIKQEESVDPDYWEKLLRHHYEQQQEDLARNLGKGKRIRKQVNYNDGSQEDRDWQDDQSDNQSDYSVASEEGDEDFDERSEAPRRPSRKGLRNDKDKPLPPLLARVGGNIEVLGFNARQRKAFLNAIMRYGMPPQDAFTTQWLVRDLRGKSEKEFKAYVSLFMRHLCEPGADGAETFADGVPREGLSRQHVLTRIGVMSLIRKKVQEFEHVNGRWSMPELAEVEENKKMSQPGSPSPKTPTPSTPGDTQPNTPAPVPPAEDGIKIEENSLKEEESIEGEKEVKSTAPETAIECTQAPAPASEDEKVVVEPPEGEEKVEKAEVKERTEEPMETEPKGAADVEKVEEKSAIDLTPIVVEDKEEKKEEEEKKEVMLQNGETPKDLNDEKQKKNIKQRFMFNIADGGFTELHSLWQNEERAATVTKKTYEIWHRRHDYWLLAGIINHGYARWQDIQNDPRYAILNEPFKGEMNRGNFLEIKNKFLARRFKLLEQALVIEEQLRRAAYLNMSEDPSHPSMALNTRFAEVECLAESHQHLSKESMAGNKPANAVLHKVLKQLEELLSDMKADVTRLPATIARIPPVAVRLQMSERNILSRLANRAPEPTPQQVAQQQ
Sequence of UniProt O75976 (O75976 whole entry, looked up): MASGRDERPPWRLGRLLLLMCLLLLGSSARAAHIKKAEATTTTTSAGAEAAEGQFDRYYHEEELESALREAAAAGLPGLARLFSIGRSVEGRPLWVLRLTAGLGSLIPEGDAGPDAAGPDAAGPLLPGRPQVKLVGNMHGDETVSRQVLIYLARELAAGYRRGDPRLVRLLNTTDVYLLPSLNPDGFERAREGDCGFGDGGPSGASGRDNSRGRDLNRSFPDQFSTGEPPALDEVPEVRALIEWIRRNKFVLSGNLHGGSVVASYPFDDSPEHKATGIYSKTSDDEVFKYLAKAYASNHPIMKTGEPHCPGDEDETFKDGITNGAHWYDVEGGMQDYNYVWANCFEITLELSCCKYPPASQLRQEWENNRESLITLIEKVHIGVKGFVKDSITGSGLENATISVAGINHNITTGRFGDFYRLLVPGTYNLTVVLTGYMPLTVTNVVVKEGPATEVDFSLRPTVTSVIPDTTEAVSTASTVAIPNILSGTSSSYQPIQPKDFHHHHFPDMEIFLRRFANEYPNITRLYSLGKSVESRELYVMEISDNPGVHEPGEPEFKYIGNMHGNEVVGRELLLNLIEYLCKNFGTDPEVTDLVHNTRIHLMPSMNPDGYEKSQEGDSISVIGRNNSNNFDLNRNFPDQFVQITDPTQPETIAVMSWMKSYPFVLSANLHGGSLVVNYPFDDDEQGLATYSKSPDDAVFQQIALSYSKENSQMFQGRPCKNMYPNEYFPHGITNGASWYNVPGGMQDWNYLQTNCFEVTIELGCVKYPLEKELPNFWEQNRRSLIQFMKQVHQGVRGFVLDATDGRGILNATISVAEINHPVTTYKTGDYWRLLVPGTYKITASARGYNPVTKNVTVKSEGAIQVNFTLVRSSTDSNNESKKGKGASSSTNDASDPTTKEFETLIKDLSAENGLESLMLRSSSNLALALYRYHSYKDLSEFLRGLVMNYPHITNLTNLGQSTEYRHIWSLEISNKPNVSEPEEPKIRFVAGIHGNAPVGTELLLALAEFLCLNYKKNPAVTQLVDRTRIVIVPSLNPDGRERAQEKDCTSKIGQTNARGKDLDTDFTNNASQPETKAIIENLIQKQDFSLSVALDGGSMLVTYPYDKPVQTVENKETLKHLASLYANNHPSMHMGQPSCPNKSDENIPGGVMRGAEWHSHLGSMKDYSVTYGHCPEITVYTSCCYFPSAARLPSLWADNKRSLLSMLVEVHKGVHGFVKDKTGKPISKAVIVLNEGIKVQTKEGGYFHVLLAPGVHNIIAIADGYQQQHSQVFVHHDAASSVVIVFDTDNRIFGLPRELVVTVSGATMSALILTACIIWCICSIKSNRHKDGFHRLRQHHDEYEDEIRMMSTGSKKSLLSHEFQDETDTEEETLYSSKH
Sequence of UniProt Q8IWX8 (Q8IWX8 whole entry, looked up): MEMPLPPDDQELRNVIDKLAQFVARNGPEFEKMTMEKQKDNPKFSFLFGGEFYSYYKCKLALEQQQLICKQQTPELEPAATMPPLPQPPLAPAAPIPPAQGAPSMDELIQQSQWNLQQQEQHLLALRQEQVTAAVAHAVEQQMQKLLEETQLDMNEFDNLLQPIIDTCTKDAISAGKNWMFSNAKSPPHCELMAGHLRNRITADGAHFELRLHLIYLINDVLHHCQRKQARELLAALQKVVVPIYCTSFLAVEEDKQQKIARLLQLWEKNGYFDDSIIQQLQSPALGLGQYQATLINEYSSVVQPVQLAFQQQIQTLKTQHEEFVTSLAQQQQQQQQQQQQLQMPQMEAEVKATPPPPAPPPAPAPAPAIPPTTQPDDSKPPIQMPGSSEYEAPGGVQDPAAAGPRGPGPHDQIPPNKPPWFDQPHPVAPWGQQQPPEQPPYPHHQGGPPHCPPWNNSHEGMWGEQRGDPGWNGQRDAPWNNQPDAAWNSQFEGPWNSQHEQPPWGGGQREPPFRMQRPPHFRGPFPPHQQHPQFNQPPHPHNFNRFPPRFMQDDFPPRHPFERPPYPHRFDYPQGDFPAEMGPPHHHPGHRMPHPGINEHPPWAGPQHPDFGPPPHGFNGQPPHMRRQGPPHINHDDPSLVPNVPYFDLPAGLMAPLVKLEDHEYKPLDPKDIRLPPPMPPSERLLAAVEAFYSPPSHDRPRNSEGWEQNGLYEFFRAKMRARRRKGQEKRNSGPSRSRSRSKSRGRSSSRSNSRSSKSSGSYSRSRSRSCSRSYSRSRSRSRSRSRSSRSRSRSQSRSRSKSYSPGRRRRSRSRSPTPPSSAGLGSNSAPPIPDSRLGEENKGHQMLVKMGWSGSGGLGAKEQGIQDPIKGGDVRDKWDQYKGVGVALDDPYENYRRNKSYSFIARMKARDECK
Sequence of UniProt P45973 (P45973 whole entry, looked up): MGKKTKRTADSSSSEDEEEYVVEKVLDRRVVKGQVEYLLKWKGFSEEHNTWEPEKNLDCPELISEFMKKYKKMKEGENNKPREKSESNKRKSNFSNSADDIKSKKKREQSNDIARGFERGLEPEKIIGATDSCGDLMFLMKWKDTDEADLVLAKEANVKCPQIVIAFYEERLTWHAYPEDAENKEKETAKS

Row | Target | log2 fold change [1] | log2 fold change [2] | log2 fold change [3] | log2 fold change [4] | log2 fold change [5] | log2 fold change [6] | log2 fold change [7] | log2 fold change [8] | log2 fold change [9] | log2 fold change [10] | log2 fold change [11] | log2 fold change [12] | log2 fold change [13] | log2 fold change [14] | log2 fold change [15] | log2 fold change [16] | log2 fold change [17] | log2 fold change [18] | log2 fold change [19] | log2 fold change [20]
1 | C4A (UniProt P0C0L4) | -0.117 | -0.05 | 0.024 | 0.078 | 0.12 | -0.032 | 0.002 | -0.132 | 0.072 | 0.104 | 0.017 | 0.08 | -0.01 | -0.083 | 0.226 | 0.111 | 0.01 | -0.11 | 0.086 | -0.192
2 | CS (UniProt O75390) | 0.028 | 0.035 | 0.033 | 0.002 | 0.051 | -0.009 | 0.072 | -0.064 | -0.015 | 0.035 | 0.02 | -0.004 | 0.002 | -0.04 | -0.178 | -0.148 | -0.069 | -0.05 | 0.02 | 0.008
3 | CNN2 (UniProt Q99439) | 0.047 | 0.124 | 0.109 | -0.039 | 0.013 | 0.032 | -0.012 | -0.011 | -0.017 | -0.042 | -0.037 | -0.07 | 0.011 | 0.007 | -0.091 | -0.052 | 0.038 | 0.018 | 0.05 | 0.007
4 | CCNK isoform 4 (UniProt O75909) | 0.079 | 0.006 | -0.138 | -0.016 | -0.126 | -0.013 | -0.068 | -0.077 | 0.047 | -0.126 | -0.143 | 0.02 | -0.058 | 0.031 | -0.007 | -0.008 | 0.045 | 0.15 | -0.046 | -0.047
5 | CHKA (UniProt P35790) | 0.012 | -0.008 | 0.036 | -0.018 | 0.001 | -0.119 | 0.069 | -0.188 | 0.005 | -0.021 | -0.034 | 0 | 0.085 | 0.006 | 0.057 | 0.113 | 0.019 | 0.088 | -0.061 | 0.079
6 | CDK12 (UniProt Q9NYV4) | -0.049 | 0.001 | -0.44 | 0.076 | -0.06 | -0.053 | -0.066 | -0.23 | -0.077 | -0.187 | -0.179 | 0.008 | -0.566 | 0.138 | 0.067 | -0.211 | 0.006 | 0.399 | 0.041 | -0.014
7 | COQ9 (UniProt O75208) | 0.035 | 0.082 | 0.006 | 0.016 | 0.034 | 0.056 | 0.012 | 0.008 | -0.018 | -0.001 | 0.005 | 0.03 | -0.007 | -0.055 | 0.085 | -0.092 | -0.024 | -0.062 | 0.019 | 0.043
8 | CPD (UniProt O75976) | -0.025 | -0.08 | 0.009 | 0.028 | 0.055 | 0.011 | -0.007 | -0.041 | -0.045 | 0.008 | -0.011 | -0.018 | -0.015 | -0.03 | -0.058 | -0.126 | 0.077 | 0.002 | 0.04 | -0.019
9 | CSE1L (UniProt P55060) | -0.005 | 0.056 | 0.064 | -0.033 | 0 | 0.052 | 0.012 | -0.044 | 0.028 | -0.04 | 0.001 | -0.028 | 0.033 | -0.011 | -0.144 | -0.145 | -0.029 | -0.027 | -0.008 | -0.02
10 | CDC123 (UniProt O75794) | -0.039 | 0.038 | 0.011 | 0.036 | -0.021 | 0.032 | 0.048 | -0.001 | -0.001 | 0.023 | -0.023 | -0.009 | -0.026 | -0.015 | -0.088 | -0.05 | 0.037 | -0.009 | 0 | 0.001
11 | CHD4 isoform 2 (UniProt Q14839) | 0.042 | 0.103 | -0.011 | -0.007 | 0.029 | 0.034 | 0.044 | -0.08 | -0.047 | -0.1 | -0.198 | -0.106 | -0.215 | 0.112 | -0.067 | -0.313 (active) | 0.045 | 0.07 | 0.013 | -0.057
12 | CBX5 (UniProt P45973) | -0.018 | 0.08 | 0 | 0.043 | 0.111 | 0.025 | 0.003 | -0.028 | -0.002 | -0.015 | -0.076 | 0.002 | -0.102 | -0.002 | 0.056 | -0.067 | -0.001 | -0.058 | -0.024 | -0.545 (active)
13 | CASP8 isoform 9 (UniProt Q14790) | -0.008 | 0.056 | -0.055 | -0.023 | 0.021 | 0.052 | -0.078 | 0.104 | -0.051 | -0.014 | -0.056 | -0.027 | 0.098 | -0.058 | -0.092 | -0.264 | -0.025 | 0.124 | 0.028 | 0
14 | CRKL (UniProt P46109) | -0.012 | -0.002 | 0.014 | -0.02 | 0.047 | 0.006 | -0.069 | -0.017 | 0.017 | 0.026 | 0.035 | -0.102 | -1.24 (active) | -0.054 | -0.004 | 0.042 | 0.057 | -0.022 | 0.042 | -0.008
15 | CA1 (UniProt P00915) | -0.025 | 0.022 | 0.03 | 0.006 | -0.079 | 0.009 | 0.064 | 0.004 | 0.018 | 0.054 | 0.068 | -0.02 | 0.003 | 0.017 | -0.031 | 0.119 | -0.011 | -0.006 | -0.019 | -0.043
16 | CHERP (UniProt Q8IWX8) | 0.083 | 0.065 | 0.014 | 0.053 | -0.03 | 0.09 | 0.026 | -0.036 | -0.084 | -0.113 | -0.091 | -0.069 | -0.317 (active) | 0.013 | -0.074 | -0.097 | 0.048 | 0.021 | 0.122 | -0.079
